Bioassay records from PubChem.
The sample as a whole holds a higher share of hits than the screen did.
ERK EGF block: blocks ERK signaling stimulated by EGF; HEK293-V1b, EGF-stimulated phospho-ERK AlphaScreen; hit rate 0.41% among 130,000; AID 1454; Potency, µM (series often up to 11.5 µM), for the others: top-dose activity change, negative = inhibition, most hits filed as inhibitors; active means well fitted inhibition curve with a large enough effect;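 further: plate controls were stimulated vehicle wells for no effect and unstimulated vehicle basal for full effect; nearly all actives have a fitted effect of over 55% in size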
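Stably V1b-transfected HEK293 cells; 30 min compound, then EGF 25 nM final for 5 min at 37C; 10 min lysis; phospho-ERK by AlphaScreen after 5 hr beads at room temperature.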
Numbers without * were called inactive; ! = not confirmed by another sample; [ ] = dose if it differs, or a comment. Potency means the concentration at half of the fitted maximal effect.

SMILES	ERK EGF block
CCC(C)CCCCC(=O)NC(CCN)C(=O)NC(C(=O)NC(CCN)C(=O)NC1CCNC(=O)C(C(C)O)NC(=O)C(CCN)NC(=O)C(CCN)NC(=O)C(CC(C)C)NC(=O)C(Cc2ccccc2)NC(=O)C(CCN)NC1=O)C(C)O (stereo not given)	14%
Cc1ccc(NCCC(=O)c2ccccc2)cc1Cl	-1%[57.5 µM]
O=[N+]([O-])c1cccnc1N/N=C/c1ccccc1O	6%
COc1ccc(C=C2C(=O)c3ccccc3C2=O)cc1O	-2%
Cc1ccc(Nc2nc(N)c([N+](=O)[O-])c(NCc3ccco3)n2)cc1C	-2%
Cc1ccccc1/C=N/Nc1nc2ccccc2c(=O)n1O	4%[57.5 µM]
COCCn1c(=O)c(-c2ccc(Cl)cc2)nc2cnc(Oc3ccccc3)nc21	2%
Nc1nnc(SCc2nc3scc(-c4ccccc4)c3c(=O)[nH]2)s1	-9%[57.5 µM]
Cc1ccc(C)n1-c1ccc(N2CCOCC2)c([N+](=O)[O-])c1	-5%[57.5 µM]
Cc1nc(NCc2ccccc2)c2nc(-c3ccccc3)n(CCN(C)C)c2n1	-3%
O=C1c2ccccc2C(=O)c2c(NCCCN(CCO)CCO)cccc21	28µM*
C=CCNC1=C(Cl)C(=O)c2ccccc2C1=O	-8%
CC/C=C\C[C@H](O)/C=C/C=C\C/C=C\C/C=C\CCCC(=O)O	-12%
COC(=O)N1CCC[C@@]2(CCN(c3ccccc3)C2)C1	10%
O=C(O)CC1CCCc2ccccc2C1O (stereo not given)	8%
Cc1ccc(C(=O)N/C(=C/c2ccco2)C(=O)O)cc1	-4%
CCc1ccc(NC(=O)NCC2CCN(c3ccc(OC)cc3)C2)cc1 (stereo not given)	-17%[57.5 µM]
Cc1cc(N/N=C2\CC(C)CC(C)(C)C2)nc2ccccc12 (stereo not given)	-5%
O=C1CCC=C1C(O)c1ccc2c(c1)OCO2 (stereo not given)	-9%
CC(C)OCCCNC1=C(Cl)C(=O)c2ccccc2C1=O	28µM*
O=c1c(O)cc(C2Oc3cc(O)cc(O)c3CC2O)cc2c(C3Oc4cc(O)cc(O)c4CC3O)cc(O)c(O)c12 (stereo not given)	26%
CCCCC/C=C\C/C=C\C/C=C\C=C\C(O)CCCC(=O)O (stereo not given)	-9%
COC/C=C/C1=CC2=CC(=O)C(C)(OC(=O)CCc3ccccc3)C(=O)C2=CO1 (stereo not given)	-3%
CCN(CC)CCCC(C)n1c(-c2ccccc2)nc2c(NCc3ccccc3)nc(C)nc21 (stereo not given)	6%
CC(=O)OC1CC[C@@]2(C)C(CC[C@@]3(C)C2CC=C2C4CC(C)(C)CC[C@]4(C)CC[C@@]23C)C1(C)C (stereo not given in full)	-14%
SMILES	ERK EGF block
COc1ccc(NC(NC(=O)c2cccnc2)C(Cl)(Cl)Cl)cc1 (stereo not given)	4%
NNC(=O)c1cc(-c2cccs2)nc2ccccc12	7%[57.5 µM]
CC(C)C1NC(=O)[C@H](CCCCN)NC(=O)[C@@H](Cc2c[nH]c3ccccc23)NC(=O)[C@H](Cc2ccc(O)cc2)NC(=O)[C@H](C)N(C)C(=O)[C@H](Cc2ccccc2)NC1=O (stereo not given in full)	21%
Cc1ccc(-c2csc(=Nc3cccnc3)n2CCCN2CCCC2=O)cc1C	-5%
O=C1C(Cl)=C(N2CCN(c3ccccc3[N+](=O)[O-])CC2)C(=O)c2ccccc21	25µM*
COc1ccc(C(=O)N2CCC3(CC2)CCN(c2ccccc2)CC3)cc1	3%
CC(C)(C)CC(C)(C)NC(=O)CSCC(=O)Nc1ccc2ccccc2c1	2%
CCCC(C)NC(=O)CSc1nc(-c2ccccc2)cn1N (stereo not given)	1%
COc1cccc2c1C(=O)c1c(O)c3c(c(O)c1C2=O)C[C@@](O)(C(C)=O)C[C@@H]3O[C@H]1C[C@H](N)[C@H](O)[C@H](C)O1	25µM*!
CCOC(=O)c1cccc(NC(=O)/C=C/c2ccc([N+](=O)[O-])cc2)c1	32µM*
COc1cccc([C@@H]2Oc3ccc(Br)cc3C[C@H]2OC(=O)Nc2ccc(C)c(Br)c2)c1	-5%
COC(=O)[C@@]1(C)C=C[C@@H](Cc2ccccc2)N1C	-2%
CCCCC1=CC2=C(c3ccco3)C(=O)C(C)(OC(=O)c3ccc(OC)cc3)C(=O)C2=CO1 (stereo not given)	-8%
COCCn1c(=O)c(-c2ccc(OC)cc2)nc2cnc(OC)nc21	7%
CC(C)[C@@H]1[C@H]2CC[C@H](C2)[C@H]1N	-3%
COC(=O)[C@@]1(Cc2ccccc2)[C@H]2c3cc(C(=O)N(C)C)n(Cc4ccc(S(C)(=O)=O)cc4)c3C[C@H]2CN1C(=O)c1ccccc1	-13%
COc1ccc(CCNc2ncnc3c2[nH]c2cc(OC)c(OC)cc23)cc1OC	-13%[57.5 µM]
CC1=NN(c2ccccc2)C(=O)/C1=C\c1ccc(Br)s1	28µM*
NC(=O)c1cc[n+](CC2=C(C(=O)[O-])N3C(=O)[C@@H](NC(=O)Cc4cccs4)[C@@H]3SC2)cc1	15%[25.7 µM]
Cc1nc(Cl)c2c(n1)NC1=C(O2)C(=O)CCC1	1%
CN=c1scc(-c2ccc(OC)cc2)n1/N=C(\C)c1cccnc1	22µM*
